Sampled rows, rich in hits. Any-hit rate of the full collection: about 5.8%.
MCF10A rereplic: A quantitative high throughput screen for small molecules that induce DNA re-replication in MCF 10a normal breast cells. 350,000 compounds, 2.9% hits. AID 624296, 2012. Potency, µM (doses to about 46.1 µM), for inactives: top-dose activity, positive = re-replication, actives largely listed as activators. MCF 10A DNA re-replication, Hoechst nuclear intensity, 48 h; also: % of control where 0% means no effect; nearly all actives have a fitted effect of over 50% in size
SW480 rerep: A quantitative high throughput screen for small molecules that induce DNA re-replication in SW480 colon adenocarcinoma cells | SW480 DNA re-replication, Hoechst DNA content imaging, 48 h | Potency, µM (highest dose often 46.1 µM), for inactives: top-dose re-replication activation, most hits filed as activators | 340,000 compounds, 1.8% hits | AID 624297, 2012; also: % of control where 0% means no effect; nearly all actives have a fitted effect of over 55% in size
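Compounds, transferred as 23 nL by pin tool, were incubated with cells for 48 hr; DNA content per nucleus was then quantified by Hoechst staining and fluorescence plate imaging.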
KB-V1 cytotox: qHTS assay for MDR1-selective chemotherapeutics: Primary screen using the drug-selected MDR subline cells KB-V1; KB-V1 MDR cells viability, CellTiter-Glo, 72 h; Potency, µM (doses to about 46.1 µM), actives largely listed as cytotoxic; 400,000 compounds, 3.4% hits; AID 1347076, 2019; also: % is scaled to controls: 0 for no effect and ±100 for the full control effect; nearly all actives have a fitted effect of over 60% in size
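KB-V1 MDR subline cells in DMEM (phenol-red free, 10% FBS) exposed to compounds in qHTS concentration series for 72 h at 37 degrees C. Viability read by CellTiter-Glo luminescence; concentration-effect curves fitted after normalization and correction.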
KB-3-1 cytotox: qHTS assay for MDR1-selective chemotherapeutics: Primary screen using the parental adenocarcinoma cell KB-3-1 | 400,000 compounds, 1.4% hits | Potency, µM (doses to about 46.1 µM), actives largely listed as cytotoxic | KB-3-1 viability, CellTiter-Glo ATP luminescence, 72 h | AID 1347075, 2019; also: % is scaled to controls: 0 for no effect and ±100 for the full control effect; nearly all actives have a fitted effect of over 60% in size
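Viability of parental KB-3-1 cells, measured by CellTiter-Glo luminescence, followed a 72 h incubation at 37 °C with pinned compounds in phenol-red-free DMEM containing 10% FBS.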
ALOX12 inh: Primary qHTS assay for inhibitors of human arachidonate 12S-lipoxygenase (ALOX12): Round 2; Polyunsaturated fatty acid lipoxygenase ALOX12 (Homo sapiens), P18054; purified 12hLO, xylenol orange hydroperoxide absorbance; Potency, µM (top dose mostly 108 µM), inactives show at the highest dose activity change, negative = inhibition, hits mostly inhibitors; 580,000 compounds, 1.1% hits; also: % is scaled to controls: 0 for no effect and ±100 for the full control effect
Target sequence (P18054 whole entry, looked up): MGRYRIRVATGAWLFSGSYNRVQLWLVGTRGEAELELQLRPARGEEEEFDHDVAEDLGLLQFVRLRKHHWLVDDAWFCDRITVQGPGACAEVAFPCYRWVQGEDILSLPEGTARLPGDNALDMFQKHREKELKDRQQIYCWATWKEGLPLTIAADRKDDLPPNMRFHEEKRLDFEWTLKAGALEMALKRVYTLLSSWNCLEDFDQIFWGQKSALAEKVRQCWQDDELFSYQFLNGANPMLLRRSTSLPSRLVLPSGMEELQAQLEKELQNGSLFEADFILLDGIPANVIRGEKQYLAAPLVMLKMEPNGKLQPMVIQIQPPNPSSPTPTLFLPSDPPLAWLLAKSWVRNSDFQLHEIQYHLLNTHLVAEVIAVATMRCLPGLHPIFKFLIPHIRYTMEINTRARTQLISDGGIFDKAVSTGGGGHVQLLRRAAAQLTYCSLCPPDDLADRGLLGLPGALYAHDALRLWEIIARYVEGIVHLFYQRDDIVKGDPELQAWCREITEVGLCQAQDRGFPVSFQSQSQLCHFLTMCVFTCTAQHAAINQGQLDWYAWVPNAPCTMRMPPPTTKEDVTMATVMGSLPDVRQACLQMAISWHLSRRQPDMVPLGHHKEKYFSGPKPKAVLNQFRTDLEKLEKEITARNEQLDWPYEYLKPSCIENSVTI
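Purified human 12hLO (150 nM final) in 25 mM Hepes, 0.01% Triton X-100, pH 7.0 was preincubated 15 min at room temperature with compound. Then 40 uM arachidonic acid was added, 30 min. Hydroperoxide was read by Fe-XO absorbance ratio 573/405 nm.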
PINK1 expr mod: A Quantitative High throughput Screen to Identify Chemical Modulators of PINK1 Expression | AID 624263, 2012 | PINK1 immunofluorescence, high-content cytometry, 24 h | 410,000 compounds, 0.2% hits | Potency, µM (highest dose often 76.6 µM), for inactives: at the highest dose activation (PINK1 increase), usual class: activators; active = well fitted activation curve with a large enough effect; inconclusive = small, poorly fitted or top-dose-only effect; cell line not stated here; also: % of control where 0% means no effect; nearly all actives have a fitted effect of over 65% in size
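PINK1 protein level read as immunofluorescence by microplate cytometer in a fixed, stained stable cell line after 24 h exposure to five compound concentrations, with CCCP as control.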
An asterisk follows results filed as active; i = inactive; u = inconclusive; x = not tested or not shown; [ ] = remark or other dose. Unless noted, calls follow the shape of the dose curve; as a rule, active = well fitted curve in the direction sought with a large enough effect; inconclusive = small, poorly fitted or top-dose-only effect, or another doubt; inactive = no such curve, though single readings can be large; an effect the other way counts as inactive or inconclusive. Potency is read from the fitted curve at half-maximal effect.

SMILES	MCF10A rereplic	SW480 rerep	KB-V1 cytotox	KB-3-1 cytotox	ALOX12 inh	PINK1 expr mod
Cc1ccc(N2CCC(N[C@@H]3CC[C@@H](N)C3)CC2)cc1Cl	x	x	x	x	8.1%	x
N#Cc1c(Nc2ccc(Cl)cc2)s[nH]c1=O	18.4µM*	u	i	i	u	2.5%
CC(=O)c1ccc(N2CCN(C(=O)COc3ccc4c(c3)CCC4)CC2)cc1	-31.5%	-5.8%	i	i	1.2%	-0.9%
O=C(c1cccc(O)c1)N1CC=C(c2cnc3cnc(-c4ccccc4)cn23)CC1	x	x	x	x	7.1%[176 µM]	x
NC(=O)C1CCN(c2nccc(-c3ccc4c(c3)OCCO4)n2)CC1	x	x	u	9.2µM*	x	x
CCOC(=O)/C=C(C)\C=C\c1c[nH]c2ccccc12	1.9%	-2.5%	i	i	u	1.4%
O=C(NC1CCCCCC1)C1c2ccccc2C(=O)N1Cc1cccnc1 (stereo unspecified)	-1.7%	0.1%	11.6µM*	i	-6.3%	-3.4%[38.3 µM]
CCOC(=O)c1ccc(CC2S/C(=C(\C#N)C(C)=O)NC2=O)cc1 (stereo unspecified)	u	-2.2%	i	u	0.0%[57.4 µM]	0.4%
CN(C)CCNC(=O)c1cccc2ccc(-c3ccc(-c4ccccc4)cc3)nc12	u	u	11.6µM*	u	39.8µM*	-6.7%
O=C(Nc1ccccc1)C1=C[C@H](c2ccc(C(F)(F)F)cc2)C[C@H](OCc2ccc(CO)cc2)O1	25.9µM*	1.3%	i	i	-15.4%	4.0%
Nc1c(C(=O)c2ccccc2)oc2ccccc12	12.6µM*	u	i	i	0.0%	4.6%
O=C1/C(=C\c2cc(Cl)c(O)c(Cl)c2)SC(=S)N1Cc1ccccc1	2.06µM*	u	3.66µM*	u	-86.7%	u
COc1ccc(NS(=O)(=O)c2cccc(NC(=O)c3ccc(Cl)nc3)c2)cc1	-6.5%	u	2.91µM*	u	-13.0%	4.8%
COC(=O)/C=C/c1cc(OC)c(OC)c(S(=O)(=O)Oc2ccc3c(c2)CCC3)c1	x	x	x	x	-24.2%	x
Cc1ccc(-c2nc3ccccc3s2)cc1NC(=S)NC(=O)c1ccccc1	13µM*	4.2%	i	i	194.4%	3.5%
CCOc1cc(/C=C2/NC(=O)NC2=O)cc(Cl)c1OCc1ccc(F)cc1	x	x	x	x	-3.0%	x
Cc1ccccc1/C=N/NC(=O)c1sccc1C	5.4%	3.2%	u	i	-5.3%	11.1%
CC(C)C(=O)OCC(=O)[C@@]12OC(C3CCCCC3)O[C@@H]1CC1C3CCC4=CC(=O)C=C[C@]4(C)C3[C@@H](O)C[C@@]12C (stereo partly specified)	u	11.9µM*	x	x	x	x
CCCCC(=O)Nc1c(O)c2ccccc2[nH]c1=O	10.3%	-4.3%	i	i	-4.8%	0.0%[38.3 µM]
Cc1ccc2nc3c(c(Nc4ccc(O)cc4)c2c1)CCC3	u	u	i	i	6.7%	3.6%
O=C(CSc1nnc2ccccn12)N1CCN(Cc2cccc(Cl)c2)CC1	x	x	x	x	48.0%	x
Cc1ccc(NC(=O)/C=C/c2ccco2)cc1F	x	x	i	u	u	16.3%
Cc1cc(C)c2c(N)c(C(=O)Nc3ccccc3Br)sc2n1	5.8µM*	18.4µM*	i	i	1.0%	8.9%
CC(=O)Nc1ccc(OCC(O)Cn2c3ccccc3c3ccccc32)c(C)c1 (stereo unspecified)	44.2%	18.6%	u	i	-17.7%	-3.8%[38.3 µM]
O=C(Nc1nnc(CCc2ccccc2)s1)c1cc(=O)[nH]c2ccccc12	x	x	x	x	-13.2%	x
SMILES	MCF10A rereplic	SW480 rerep	KB-V1 cytotox	KB-3-1 cytotox	ALOX12 inh	PINK1 expr mod
Cc1ccc(-c2nn(-c3ccccc3)cc2C2SCC(=O)N2Cc2ccccc2)o1 (stereo unspecified)	u	12.9%	i	u	31.6µM*	3.3%
OC(c1ccccc1)c1cc2n(n1)CCN(Cc1cncn1C1CC1)C2 (stereo unspecified)	x	x	x	x	48.6%	x
CC(=O)Nc1ccc(N=Cc2c(O)c3ccccc3oc2=O)cc1	5.1%	-14.8%	i	i	-10.2%	4.3%
O=C(COc1ccc(Br)cc1Cl)NC1CCCCC1	1.0%	-1.2%	18.4µM*	u	-0.6%	9.2%
CC(=O)Nc1cccc(C(=O)/C=C/c2ccc(/C=C/C(=O)c3cccc(NC(C)=O)c3)cc2)c1	x	x	x	x	12.9%	x
CCC(C)(C)c1nnc(NC(=O)Cc2ccccc2)s1	x	x	x	x	-7.8%	x
c1ccc(-c2nn(-c3ccccc3)[n+](-c3ccccc3)n2)cc1	11.6%	9.0%	i	7.31µM*	-0.1%	0.2%
C=C1C(=O)OC2C=C(CO)CCC=C(CO)CC(OC(=O)C(C)C)C12 (stereo unspecified)	10.3µM*	u	i	u	7.4%	-0.9%
COCCn1c(C)cnc1CC1CCN(C(=O)Nc2ccccc2F)C1 (stereo unspecified)	x	x	x	x	29.8%	x
CC(C)(C)C1CCc2onc(C(=O)Nc3cnn(Cc4ccc(F)cc4)c3)c2C1 (stereo unspecified)	u	u	2.59µM*	i	-4.7%	21.3%[38.3 µM]
COc1ccc(C(=O)Nc2ccc(S(=O)(=O)NC(C)(C)C)cc2)cc1[N+](=O)[O-]	0.13µM*	9.4%	u	i	2.2%	1.8%
Cc1ccc(NC(=O)CCC(=O)NNC(=O)Cc2ccccc2)cc1C	1.84µM*	5.9%	i	i	23.5%	x
Cc1ccccc1CC(=O)Nc1ccccc1NS(C)(=O)=O	x	x	x	x	-28.0%	x
COc1ccc(C2=NN(C(=O)COC(=O)c3ccc(S(C)(=O)=O)c([N+](=O)[O-])c3)C(c3ccco3)C2)cc1 (stereo unspecified)	u	11.6µM*	u	u	u	-5.5%
O=C1CC(c2ccccc2)CC(O)=C1C=NC1CCCCC1 (stereo unspecified)	-2.2%	8.2%	6.51µM*	i	1.7%	9.8%[38.3 µM]
COc1ccc(Nc2nnc(-c3ccc(OCC(=O)N4CCCCC4)cc3)c3ccccc23)cc1	x	x	x	x	41.3%	x
COC(=O)c1ccc(Oc2c(C)oc3cc(OCc4ccccc4)ccc3c2=O)cc1	x	x	x	x	2.9%	x
CCCCCCCCCC[n+]1ccc(/C=C/c2c[nH]c3ccccc23)c2ccccc21	x	x	u	8.2µM*	x	x
CC1CCCN(CCCNC(=O)c2cc3c(s2)-c2ccccc2OC3)C1 (stereo unspecified)	u	u	i	u	-16.3%	-1.1%
CC(C)N1CCC(NC(=O)c2ccc3ccccc3c2)CC1	x	x	x	x	-28.2%	x
CCC1=NN(C(=O)c2ccccc2O)C(O)(c2ccccc2)C1 (stereo unspecified)	u	16.4µM*	u	u	-28.1%	-0.6%

High-throughput results from PubChem BioAssay.
